Usually Inhibition stands for the percentage by which the read-out fell short of the control.

The test system of the first experiment is Plasmodium falciparum. Kind of experiment: GSK_TCMDC: Inhibition of Plasmodium falciparum 3D7 in whole red blood cells, using parasite LDH activity as an index of growth. Test compounds present at 2uM. Format: functional.
`COc1cc(C)nc2ccc(NC(=O)Nc3ccc([N+](=O)[O-])cc3C)cc12` gave an Inhibition of 90%.
In the case of `Cc1cc(=NN=Cc2cccc(Cl)c2)c2ccc(F)cc2[nH]1`, the Inhibition worked out at 100%.
The compound `CCOc1cc(NC(=O)Nc2ccnc3ccccc23)cc(OC)c1.Cl` gave an Inhibition of 98%.

Another experiment deals with Plasmodium falciparum. Briefly: GSK_TCMDC: Inhibition of Plasmodium falciparum Dd2 in whole red blood cells, using parasite LDH activity as an index of growth. Test compounds present at 2uM. Format: functional.
With `COc1ccc(CNC(=O)c2cnc3c(O)cccc3c2Nc2cccc(NC(=O)c3ccc(-c4ccccc4)cc3)c2)cc1.O=C(O)C(F)(F)F`, the Inhibition turned out to be 83%.
For `CCCCCN1CCCC(CNS(=O)(=O)c2ccc(C(=O)Nc3ccc(C(F)(F)F)cc3)cc2)C1.O=C(O)C(F)(F)F` (stereo not drawn), the Inhibition is 0%.
Regarding `CC(CN(C)C)C(=O)Nc1cccc(-c2cccc(-c3nc4ccccc4[nH]3)c2)c1` (stereo not drawn), the Inhibition came out at 25%.
With `N#Cc1ccc(CN2CCCN(Cc3cccc(NC(=O)c4cc5ccccc5s4)c3)CC2)cc1.O=C(O)C(F)(F)F`, the Inhibition was found to be 36%.
Take `O=C(CC1NC(=O)c2ccccc21)Nc1ccc(-c2cccc(-c3nc4cc(C(F)(F)F)ccc4[nH]3)c2)cc1` (stereo not drawn): the Inhibition is recorded as 36%.
Take `O=C(Nc1cccc(CN2CCCN(Cc3ccc4c(c3)OCO4)CC2)c1)c1ccc(Cl)c(Cl)c1.O=C(O)C(F)(F)F`: the Inhibition was 10%.
Same read-out and setting: to `CCc1ccc(NC(=O)c2ccc(CN3CCCN(Cc4cccc(Cl)c4)CC3)cc2)cc1.O=C(O)C(F)(F)F` belongs 2%.
On to `CC(C)CCNC(=O)C1Cc2c([nH]c3cc(Br)ccc23)C2(CCN(Cc3ccccc3)CC2)N1` (stereo not drawn), for which the Inhibition is given as 45%.
`COc1ccc(F)cc1-c1ccc(C(=O)N2CCCN(c3ccc(C#N)cn3)CC2)cc1` showed an Inhibition of 100%.
On to `CCC(=O)Nc1cc(=O)[nH]c2nc(-c3ccc(Cl)cc3)nn12`, for which the Inhibition stood at 62%.
Still for that read-out and setting: to `N#Cc1ccc(N2CCN(C(=O)c3cccc(-c4noc(C(F)(F)F)n4)c3)CC2)nc1` belongs 58%; to `CC(C)(C)c1ccc2[nH]c(-c3ccc(/C=C/C(=O)NCc4cccc(C(F)(F)F)c4)cc3)nc2c1`, 11%; to `CCn1cc(-c2nc(-c3cc(OC)cc(OC)c3)no2)c(=O)c2ccccc21`, 77%.
On the same count and under the same terms, to `O=C(O)C(F)(F)F.O=C(c1cccs1)N(Cc1cccc(-c2ccc(CNCCc3ccccc3)cc2)c1)C1CCN(Cc2ccccc2)CC1` belongs 76%; to `Cc1cc(Nc2cc(Cl)cc(Cl)c2)nc(N)n1`, 28%; to `CCOc1cc(-c2nnc3[nH]c(=O)n(C)c(=O)c3n2)ccc1OC(C)C`, 86%.
`CS(=O)(=O)O.FC(F)(F)COc1ccc(CNCCCCCCNCc2ccc(OCC(F)(F)F)c3ccccc23)c2ccccc12` showed an Inhibition of 93%.
On the same count and under the same terms, to `COc1cc(F)c2ncc(F)c(CCN3C[C@H](CNCc4ccc5c(n4)NC(=O)CS5)[C@H](O)C3)c2c1.Cl` belongs 47%; to `COc1nc2c(CCN3CCC(NCc4ccc5c(c4)NC(=O)CO5)CC3)c(Cl)cnc2cc1F.Cl`, 21%; to `O=C(Nc1ccc(Cl)cc1)N[C@H]1CCN(CCCCCNC(=O)C2CC2c2ccc(Cl)c(Cl)c2)C1` (stereo partly drawn), 1%.
Still for that read-out and setting: to `c1ccc(-c2cc3cccc(-c4nc5cnccc5[nH]4)c3o2)cc1` belongs 95%; to `CC(C)COc1ccc(Cl)cc1Cc1ccc(-c2nc3cc(CCN4CCCC4)ccc3[nH]2)o1.Cl`, 94%; to `NC(=O)c1cc(-c2ccccc2)cc2c(C3CCC(NCc4ccccc4)C3)c[nH]c12` (stereo not drawn), 30%.
Same read-out and setting: to `CCOC(=O)c1c(C)noc1Nc1ccc(OC)cc1` belongs 0%.
In turn, `C=CCn1c(Sc2ccc(C#N)c([N+](=O)[O-])c2)nnc1-c1cc(OC)cc(OC)c1` yielded an Inhibition of 84%.
On the same count and under the same terms, the figure for `CCOc1cc(C(=O)Nc2ccccc2N2CCN(S(C)(=O)=O)CC2)cc(OCC)c1OCC` is 80%; for `Br.O=C(CNc1ccncc1)c1c[nH]c2ccccc12` it is 62%.
`Oc1cccc(Nc2nc(NCc3ccco3)c3ccccc3n2)c1` showed an Inhibition of 74%.
In turn, `CN1CCN(c2ccnc3ccc(NC(=O)c4ccc(Cl)c(Cl)c4)cc23)CC1` came in with an Inhibition of 64%.
The same measure, in the same setting: to `CCN1CCC(NCc2ccc(-c3ccc(Cl)cc3)cc2)CC1` belongs 33%.
On the same count and under the same terms, to `CN(C)CCNC(=O)c1cccc(-c2cnc3ccc(NCc4ccc(Cl)c(Cl)c4)nn23)c1` belongs 53%.
For the compound `CS(=O)(=O)CCNCc1ccc(-c2cc3c(Nc4ccc(OCc5cccc(F)c5)c(Cl)c4)ncnc3s2)[nH]1`, the Inhibition is 95%.
Still for that read-out and setting: to `COc1cccc(C(=O)Nc2ccc(S(=O)(=O)c3cc4c(cc3OC)CCN(C)CC4)cc2)c1` belongs 3%.
As to `O=C(NC1CC1)c1ccc(N2CCOc3ccc(Cl)cc32)s1`, the Inhibition is on record as 73%.
Consider `CCOC(=O)c1ccc(NC(=O)NC2CCN(CCCCCNC(=O)/C=C/c3ccc(Cl)c(Cl)c3)C2)cc1` (stereo not drawn), for which the Inhibition is given as 0%.
The same measure, in the same setting: the figure for `Cl.N#Cc1ccc2c(c1)CCN(CCC1CCC(NC(=O)c3cc4ccc(Br)cc4[nH]3)CC1)C2` (stereo not drawn) is 17%; for `O=C(O)C(F)(F)F.OCC1CCCCN1Cc1cccc(-c2cccc(-c3nc4ccccc4[nH]3)c2)c1` (stereo not drawn) it is 4%; for `COc1cc(C)nc2ccc(NC(=O)Nc3ccc([N+](=O)[O-])cc3C)cc12` it is 52%.
The same measure, in the same setting: the figure for `Cc1cc(=NN=Cc2cccc(Cl)c2)c2ccc(F)cc2[nH]1` is 98%; for `CCOc1cc(NC(=O)Nc2ccnc3ccccc23)cc(OC)c1.Cl` it is 73%.

The record behind these values is ChEMBL document CHEMBL1157539, “Thousands of chemical starting points for antimalarial lead identification” (Nature, 2010).
